Results: ChEMBL document CHEMBL4513216, “Probing the Open Global Health Chemical Diversity Library for Multistage-Active Starting Points for Next-Generation Antimalarials” (ACS Infect Dis, 2020)
Among all 69,000 compounds or so, about 8,600 (12%) showed an effect of 50% or more. Many of the other results were omitted from the sample, so strong results are more common in it than they were.

System: Plasmodium berghei
Test: Screen against P. berghei liver stage (PbLuc), transformed with Luciferase, at 10uM
Format: functional, HepG2
Details: tested at 10 uM

| Structure (SMILES) | INHIBITION [%] |
| --- | --- |
| O=C(NCC(c1ccc(F)cc1)N1CCOCC1)Nc1cn[nH]c1 (stereo not drawn) | -57.4 |
| O=C(c1ccncc1)N1CC[C@@H]2[C@@H](CC1)OCCN2c1cccnc1 | 12.1 |
| CC(NC(=O)c1cccs1)C(=O)NCc1ccccn1 (stereo not drawn) | 21.6 |
| COCC1c2nnn(C)c2CCN1C(=O)COc1ccccc1OC (stereo not drawn) | 53 |
| Cc1nnc(NC(=O)CN2CCCC2c2noc(C(C)C)n2)s1 (stereo not drawn) | -36.1 |
| O=C(NCC(O)c1ccccc1C(F)(F)F)c1cccnc1 (stereo not drawn) | -2.97 |
| Cc1cc(CN2CCc3cncnc3C2)no1 | 23.9 |
| CCCNC(=O)C1CCN(Cc2csc(CC)n2)CC1 | 15.3 |
| Cc1cc(C(=O)N2CCCN(Cc3cnn(C)c3)CC2)no1 | 27.335 |
| Cn1ccnc1CC1CCCN(C(=O)Cc2ccccc2)C1 (stereo not drawn) | 21.9 |
| c1ccc(CCN2CCN(C3CCOC4(CCOCC4)C3)CC2)nc1 (stereo not drawn) | 7.24 |
| CN(C(=O)Cc1ccc2c(c1)OCCO2)C1CCCC1 | -138 |
| COc1ccc(N2CCCC3(C2)CN(c2cccnc2)CCO3)cc1 (stereo not drawn) | 8.85 |
| Cc1cnc(N2CCN(C)CC2)nc1-c1ccnn1C | 16.3 |
| CNC1CCC2(CC1)CNC(=O)c1cc(C)ccc1O2 (stereo not drawn) | -16.5 |
| CC(C)(O)c1cn(C2CCN(C(=O)CCc3ccncc3)CC2)nn1 | 23.9 |
| Cc1cc(C)n(CC2CCCCN2C(=O)c2ccc3c(c2)COC3)n1 (stereo not drawn) | 56.4 |
| O=C1CC(c2cccs2)c2cnn(C3CCCC3)c2N1 (stereo not drawn) | 14.4 |
| Cc1csc(C(=O)N2CC[C@H](Oc3cccnc3C)[C@@H](O)CC2)c1 | 57.5 |
| Cc1cn(-c2ccccc2)nc1NS(=O)(=O)c1ccc(C(=O)O)cc1 | 20.9 |
| COc1ccccc1CCNC(=O)CNCC1CN(C)CCO1 (stereo not drawn) | 11 |
| CCOCC1CCN(C(=O)C(c2ccc(F)cc2)N(C)C)CC1 (stereo not drawn) | 17.5 |
| COC(=O)c1ccc(CN2CCC(c3n[nH]c(C)n3)CC2)s1 | 16.3 |
| Cc1[nH]nc(CCC(=O)NCC2CCCN(C3CCCC3)C2)c1C (stereo not drawn) | 41.6 |
| CN1CCN(CCCN(C)S(=O)(=O)CC2CCCCC2)CC1 | 54.4 |
| COc1cccc(COCC(=O)N2CCCC(c3ccn[nH]3)C2)c1 (stereo not drawn) | 45.7 |
| Cc1nn(C)c(C)c1C1CCCN1C(=O)c1ccc(C(N)=O)s1 (stereo not drawn) | 22.8 |

| Structure (SMILES) | INHIBITION [%] |
| --- | --- |
| Clc1ccc2nc(N3CCC(NCCCC4CCOC4)CC3)sc2c1 (stereo not drawn) | 88.1 |
| COC(C)(C)CNC(=O)N1CCCC1c1c(C)n[nH]c1C (stereo not drawn) | 82.2 |
| O=C(NCc1cccs1)C1CNCC12CCOCC2 (stereo not drawn) | -30.1 |
| Cc1ccc(C2COCCN2C(=O)c2ccc(N(C)C)cc2)o1 (stereo not drawn) | -0.79 |
| CC(C)c1ccc(S(=O)(=O)NC2(CC(N)=O)CCC2)cc1 | 37.7 |
| Nc1ncc(-c2ccc(F)cc2)c(C2CCCNC2)n1 (stereo not drawn) | 28.3 |
| O=C1CCCCCN1Cc1ncnn1Cc1c(F)cccc1Cl | 5.46 |
| CCN1CCN(C(=O)C2CCOC2)c2ccccc21 (stereo not drawn) | 48.3 |
| Cc1ccc(-c2cc(CNC(=O)N3CCC(N(C)C)CC3)on2)cc1 | 17.4 |
| OC[C@H]1CCCN1c1nccc(-c2c[nH]nc2C2CCCCC2)n1 | 54.5 |
| CN(C)c1ccc(C2CC(=O)Nc3c2cnn3Cc2ccco2)cc1 (stereo not drawn) | 1.45 |
| CC(C)OCc1cccc(CNc2cnn(C)c(=O)c2Cl)c1 | 85.2 |
| COc1c(C(=O)NC(C)Cc2ccccc2Cl)c(C)nn1C (stereo not drawn) | 17.5 |
| CN(C)C(=O)CN1CCn2cc(Cn3cccn3)nc2C1 | 38.5 |
| CN(C)[C@@H]1CCN(C(=O)c2ccsc2)[C@H]1Cc1cnn(C)c1 | 48.3 |
| CCN(Cc1ncc(C(C)(C)C)o1)Cc1ccccc1C | 53.3 |
| CCCC1CCCN(C(=O)Nc2ccc(F)c(C(N)=O)c2)CC1 (stereo not drawn) | 53.8 |
| CC(C)Nc1cccc(CC2CCN(C)C2)n1 (stereo not drawn) | -52.6 |
| CCC(CN1CCCC1)n1cncc1-c1cnn(-c2ccc(F)cc2)c1 (stereo not drawn) | 43.55 |
| COCCC(=O)NCc1ccc(-c2ccccc2C(=O)O)cn1 | 5.23 |
| CN1CCCC1CNC(=O)CCCOc1ccc(I)cc1 (stereo not drawn) | 18.625 |
| Cc1ccccc1C(=O)N1CC[C@@H]2CN(c3ncccn3)CCO[C@@H]2C1 | 47.4 |
| O=C(O)c1c[nH]c2cc(NS(=O)(=O)c3cccc(F)c3F)ccc12 | -10.1 |
| CC(C)(C)c1cnc(CN2CCCCC2Cn2cccn2)o1 (stereo not drawn) | 14.4 |
| O=C(CCCc1ccc(Cl)cc1)N1CCC(c2nnc[nH]2)CC1 | 20.9 |
| CN(CC1CCN(CCO)CC1)CC(O)c1ccc(F)c(F)c1 (stereo not drawn) | 49.9 |
